{"source": "the supplement of paper PMC11741263", "about": "“Chemoproteomic Profiling of C. albicans for Characterization of Anti-fungal Kinase Inhibitors” (bioRxiv, 2025)", "test_in_all_cases": "MIB bead binding, log2 fold change vs DMSO (log2 ratio); higher = less competition (weaker engagement)", "key": {"ATG1": {"molecular_target": "T1, ATG1 (UniProt Q5A649)", "T1 sequence (whole entry)": "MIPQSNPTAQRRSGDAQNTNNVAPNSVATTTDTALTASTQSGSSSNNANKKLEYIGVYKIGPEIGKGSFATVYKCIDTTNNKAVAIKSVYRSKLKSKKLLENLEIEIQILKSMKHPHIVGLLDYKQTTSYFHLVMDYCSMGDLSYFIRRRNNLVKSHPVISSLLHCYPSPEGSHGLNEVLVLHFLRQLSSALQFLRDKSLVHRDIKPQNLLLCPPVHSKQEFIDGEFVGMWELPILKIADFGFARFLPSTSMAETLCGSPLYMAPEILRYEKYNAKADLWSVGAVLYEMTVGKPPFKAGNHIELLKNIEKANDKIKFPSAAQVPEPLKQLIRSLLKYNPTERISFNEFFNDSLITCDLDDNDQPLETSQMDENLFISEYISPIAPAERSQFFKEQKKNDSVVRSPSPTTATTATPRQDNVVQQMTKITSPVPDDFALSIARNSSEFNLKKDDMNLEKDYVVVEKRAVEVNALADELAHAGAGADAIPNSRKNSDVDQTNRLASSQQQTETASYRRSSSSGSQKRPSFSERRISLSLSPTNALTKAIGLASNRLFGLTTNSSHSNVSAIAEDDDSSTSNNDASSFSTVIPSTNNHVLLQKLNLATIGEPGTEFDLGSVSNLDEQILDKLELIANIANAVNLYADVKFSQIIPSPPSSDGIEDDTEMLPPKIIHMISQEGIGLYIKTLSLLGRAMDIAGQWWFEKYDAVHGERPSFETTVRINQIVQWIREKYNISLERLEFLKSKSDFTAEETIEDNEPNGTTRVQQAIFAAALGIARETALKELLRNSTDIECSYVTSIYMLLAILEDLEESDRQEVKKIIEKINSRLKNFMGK"}, "PKC1": {"molecular_target": "T2, PKC1 (UniProt P43057)", "T2 sequence (whole entry)": "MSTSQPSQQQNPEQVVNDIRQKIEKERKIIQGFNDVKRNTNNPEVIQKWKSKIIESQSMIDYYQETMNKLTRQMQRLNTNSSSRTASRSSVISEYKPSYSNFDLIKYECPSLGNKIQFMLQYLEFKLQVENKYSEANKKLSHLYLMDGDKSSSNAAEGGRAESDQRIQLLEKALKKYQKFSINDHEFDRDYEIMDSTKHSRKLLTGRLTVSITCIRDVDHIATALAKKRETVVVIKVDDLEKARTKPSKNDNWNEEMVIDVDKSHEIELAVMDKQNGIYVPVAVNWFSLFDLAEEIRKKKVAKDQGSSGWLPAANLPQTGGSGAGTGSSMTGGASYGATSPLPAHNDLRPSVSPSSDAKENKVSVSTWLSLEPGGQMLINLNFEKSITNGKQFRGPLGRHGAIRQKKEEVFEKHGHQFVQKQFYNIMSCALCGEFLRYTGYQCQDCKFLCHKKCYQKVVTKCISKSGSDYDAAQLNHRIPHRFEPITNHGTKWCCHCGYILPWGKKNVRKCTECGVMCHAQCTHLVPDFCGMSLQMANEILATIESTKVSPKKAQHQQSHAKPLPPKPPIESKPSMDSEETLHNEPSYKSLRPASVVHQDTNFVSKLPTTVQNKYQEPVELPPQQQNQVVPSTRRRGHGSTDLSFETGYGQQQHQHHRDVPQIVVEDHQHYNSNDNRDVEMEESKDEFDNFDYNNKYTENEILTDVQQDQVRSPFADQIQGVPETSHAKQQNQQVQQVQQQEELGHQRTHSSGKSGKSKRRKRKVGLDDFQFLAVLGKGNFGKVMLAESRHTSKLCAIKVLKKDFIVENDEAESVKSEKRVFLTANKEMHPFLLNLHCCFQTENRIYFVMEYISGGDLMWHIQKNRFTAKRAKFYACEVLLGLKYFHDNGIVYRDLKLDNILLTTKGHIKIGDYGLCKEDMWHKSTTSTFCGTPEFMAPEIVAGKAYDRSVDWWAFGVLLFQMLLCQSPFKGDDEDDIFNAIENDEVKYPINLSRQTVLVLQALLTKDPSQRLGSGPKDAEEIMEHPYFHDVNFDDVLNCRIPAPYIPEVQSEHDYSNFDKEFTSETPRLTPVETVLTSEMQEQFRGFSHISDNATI"}, "PKH2": {"molecular_target": "T3, PKH2 (UniProt Q5A3P6)", "T3 sequence (whole entry)": "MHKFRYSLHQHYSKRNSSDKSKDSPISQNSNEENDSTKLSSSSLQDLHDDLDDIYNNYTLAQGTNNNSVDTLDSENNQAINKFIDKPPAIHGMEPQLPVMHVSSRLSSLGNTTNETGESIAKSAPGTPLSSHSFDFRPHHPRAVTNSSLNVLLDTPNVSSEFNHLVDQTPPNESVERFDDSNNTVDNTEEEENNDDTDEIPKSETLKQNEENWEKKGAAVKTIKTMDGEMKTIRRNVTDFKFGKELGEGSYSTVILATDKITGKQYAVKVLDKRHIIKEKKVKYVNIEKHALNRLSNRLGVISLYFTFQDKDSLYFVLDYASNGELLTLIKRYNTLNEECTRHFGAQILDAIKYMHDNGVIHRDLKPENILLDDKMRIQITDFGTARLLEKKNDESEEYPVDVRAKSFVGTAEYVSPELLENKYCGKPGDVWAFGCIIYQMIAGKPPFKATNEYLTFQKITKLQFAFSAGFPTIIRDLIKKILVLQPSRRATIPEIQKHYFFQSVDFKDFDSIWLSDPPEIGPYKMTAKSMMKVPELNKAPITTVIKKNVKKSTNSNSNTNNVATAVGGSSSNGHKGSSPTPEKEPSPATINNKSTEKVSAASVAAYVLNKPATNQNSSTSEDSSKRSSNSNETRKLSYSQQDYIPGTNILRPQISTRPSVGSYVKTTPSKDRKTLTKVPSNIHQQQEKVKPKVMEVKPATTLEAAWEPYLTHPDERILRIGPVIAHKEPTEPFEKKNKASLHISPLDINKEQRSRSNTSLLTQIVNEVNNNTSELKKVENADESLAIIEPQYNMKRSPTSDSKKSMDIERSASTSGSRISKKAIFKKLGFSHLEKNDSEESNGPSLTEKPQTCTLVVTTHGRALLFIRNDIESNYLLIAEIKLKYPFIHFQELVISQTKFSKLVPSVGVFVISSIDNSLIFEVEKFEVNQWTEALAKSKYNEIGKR"}}}
{"smiles": "Cc1[nH]nc2ccc(-c3cc(OC[C@@H](N)Cc4ccccc4)cnc3-c3ccoc3)cc12", "values": [{"measurement": "MIB bead binding (log2)", "setting": "ATG1; 0.1 µM", "result": -0.123}, {"measurement": "MIB bead binding (log2)", "setting": "ATG1; 1 µM", "result": -0.147}, {"measurement": "MIB bead binding (log2)", "setting": "ATG1; 10 µM", "result": -0.524}, {"measurement": "MIB bead binding (log2)", "setting": "PKC1; 0.1 µM", "result": -0.235}, {"measurement": "MIB bead binding (log2)", "setting": "PKC1; 1 µM", "result": 0.00546}, {"measurement": "MIB bead binding (log2)", "setting": "PKC1; 10 µM", "result": -0.233}, {"measurement": "MIB bead binding (log2)", "setting": "PKH2; 0.1 µM", "result": -0.165}, {"measurement": "MIB bead binding (log2)", "setting": "PKH2; 1 µM", "result": -0.0865}, {"measurement": "MIB bead binding (log2)", "setting": "PKH2; 10 µM", "result": -0.756}]}
